Data published in ChEMBL document CHEMBL1961873, “Compounds: GSK PKIS; Assays: Nanosyn kinase panel” (2012).

Key:
[1] = biological target: T1, 3-phosphoinositide-dependent protein kinase 1 (Homo sapiens) (UniProt O15530); conditions: at 0.1 µM;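 also: values are mean inhibition of PDK1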
T1 sequence (whole entry): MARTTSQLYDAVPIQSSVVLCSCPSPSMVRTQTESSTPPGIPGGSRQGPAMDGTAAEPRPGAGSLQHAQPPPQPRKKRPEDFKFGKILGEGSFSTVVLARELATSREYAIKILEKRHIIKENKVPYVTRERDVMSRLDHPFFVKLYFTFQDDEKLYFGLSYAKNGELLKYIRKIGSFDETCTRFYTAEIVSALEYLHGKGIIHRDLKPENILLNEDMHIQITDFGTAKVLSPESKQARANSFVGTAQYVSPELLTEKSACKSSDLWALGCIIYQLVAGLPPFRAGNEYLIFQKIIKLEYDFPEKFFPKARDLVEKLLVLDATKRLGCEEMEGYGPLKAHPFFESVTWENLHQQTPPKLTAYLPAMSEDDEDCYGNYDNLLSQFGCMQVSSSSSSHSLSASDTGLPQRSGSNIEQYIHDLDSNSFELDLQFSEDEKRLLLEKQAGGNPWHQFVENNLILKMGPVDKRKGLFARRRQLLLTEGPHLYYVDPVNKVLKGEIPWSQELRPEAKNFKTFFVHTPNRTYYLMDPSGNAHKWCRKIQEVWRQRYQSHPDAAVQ

[2] = biological target: cAMP-dependent protein kinase catalytic subunit alpha (Homo sapiens) (UniProt P17612); conditions: at 0.1 µM
[3] = biological target: cAMP-dependent protein kinase catalytic subunit alpha (Homo sapiens) (UniProt P17612); conditions: at 1 µM
[4] = biological target: Protein kinase C alpha type (Homo sapiens) (UniProt P17252); conditions: at 0.1 µM
[5] = biological target: Protein kinase C alpha type (Homo sapiens) (UniProt P17252); conditions: at 1 µM
[6] = biological target: Protein kinase C beta type (Homo sapiens) (UniProt P05771); conditions: at 0.1 µM
Sequence of Protein kinase C beta type (Homo sapiens) (P05771 2-671 limits assumed): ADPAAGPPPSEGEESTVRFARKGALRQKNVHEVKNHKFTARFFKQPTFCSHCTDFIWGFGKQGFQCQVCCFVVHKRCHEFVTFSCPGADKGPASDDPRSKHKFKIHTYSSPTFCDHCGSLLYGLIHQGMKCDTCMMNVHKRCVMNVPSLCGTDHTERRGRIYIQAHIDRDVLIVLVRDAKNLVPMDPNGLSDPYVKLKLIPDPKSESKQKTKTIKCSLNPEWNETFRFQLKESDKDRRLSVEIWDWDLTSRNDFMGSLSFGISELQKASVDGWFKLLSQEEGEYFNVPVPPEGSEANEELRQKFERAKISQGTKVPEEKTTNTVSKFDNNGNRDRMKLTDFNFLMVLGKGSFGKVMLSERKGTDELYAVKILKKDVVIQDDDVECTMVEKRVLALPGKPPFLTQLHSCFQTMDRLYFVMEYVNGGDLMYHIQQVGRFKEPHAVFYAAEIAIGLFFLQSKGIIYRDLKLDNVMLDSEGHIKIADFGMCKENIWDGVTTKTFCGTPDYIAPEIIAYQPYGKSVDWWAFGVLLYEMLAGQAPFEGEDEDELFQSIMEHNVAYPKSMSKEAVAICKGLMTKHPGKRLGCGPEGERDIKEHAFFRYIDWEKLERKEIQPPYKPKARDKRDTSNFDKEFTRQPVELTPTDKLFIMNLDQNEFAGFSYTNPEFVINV

[7] = biological target: Protein kinase C beta type (Homo sapiens) (UniProt P05771); conditions: at 1 µM
[8] = biological target: Protein kinase C eta type (Homo sapiens) (UniProt P24723); conditions: at 0.1 µM
Sequence of Protein kinase C eta type (Homo sapiens) (P24723 whole entry): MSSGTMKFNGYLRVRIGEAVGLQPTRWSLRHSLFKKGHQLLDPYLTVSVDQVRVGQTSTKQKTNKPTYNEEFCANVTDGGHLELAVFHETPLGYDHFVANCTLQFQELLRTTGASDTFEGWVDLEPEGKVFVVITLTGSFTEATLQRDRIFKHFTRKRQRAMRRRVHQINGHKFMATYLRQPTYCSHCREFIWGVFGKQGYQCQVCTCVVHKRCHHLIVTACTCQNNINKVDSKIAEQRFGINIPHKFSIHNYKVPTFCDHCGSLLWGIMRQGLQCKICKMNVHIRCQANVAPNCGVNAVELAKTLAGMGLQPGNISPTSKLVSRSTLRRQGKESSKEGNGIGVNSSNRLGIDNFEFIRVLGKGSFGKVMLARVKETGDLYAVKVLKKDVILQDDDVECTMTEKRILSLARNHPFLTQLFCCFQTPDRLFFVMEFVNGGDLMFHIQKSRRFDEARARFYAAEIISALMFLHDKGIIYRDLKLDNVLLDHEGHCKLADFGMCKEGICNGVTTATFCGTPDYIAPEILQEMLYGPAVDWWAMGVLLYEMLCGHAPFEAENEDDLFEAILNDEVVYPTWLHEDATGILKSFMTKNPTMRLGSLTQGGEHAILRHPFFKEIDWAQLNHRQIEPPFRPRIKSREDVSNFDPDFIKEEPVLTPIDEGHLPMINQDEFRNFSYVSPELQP

[9] = biological target: Protein kinase C eta type (Homo sapiens) (UniProt P24723); conditions: at 1 µM
[10] = biological target: Protein kinase C gamma type (Homo sapiens) (UniProt P05129); conditions: at 0.1 µM;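 also: values are mean percent inhibition of PKC gamma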

SMILES | inhibition [1] | inhibition [2] | inhibition [3] | inhibition [4] | inhibition [5] | inhibition [6] | inhibition [7] | inhibition [8] | inhibition [9] | inhibition [10]
NS(=O)(=O)c1ccc(-c2cc3ccncc3cc2OCc2ccccc2)cc1 | 3.11% | 1.4% | 0.52% | 0.12% | 1.77% | 0.43% | 3.25% | 4.33% | 3.62% | 1.21%
NS(=O)(=O)c1cccc(-c2cc3ccncc3cc2OCc2ccccc2)c1 | 0.97% | 1.81% | 3.34% | 1.18% | 1.96% | -0.33% | 0.71% | 2.45% | 2.7% | 3.28%
CCn1c(-c2nonc2N)nc2c(C#CC(C)(C)O)nc(OCCNC)cc21 | 1.35% | 11.6% | 49.2% | 0.49% | 3.55% | 4.85% | 29.9% | 78.9% | 95.4% | -2.02%
COc1cccc(-n2nc(C)c3c(N/N=C(\C)c4ccncc4)ncnc32)c1 | 2.62% | 0.69% | -0.34% | -0.84% | -1.11% | 0.03% | -2.45% | -0.66% | -5.32% | 1.51%
Nc1nccc(-c2c(-c3ccc(F)cc3)nn3cc(C(F)(F)F)ccc23)n1 | -0.37% | 0.74% | 2.17% | 0.05% | 1.25% | -1.02% | 0.52% | -1.68% | 1.15% | -1.38%
O=C1Nc2ccc(-c3cccnc3)cc2C1=Cc1cc(Br)c(O)c(Br)c1 | 3.18% | 1.62% | 1.19% | 1.72% | 2.45% | 0.24% | -1.03% | 3.09% | 0.7% | 4.09%
OCc1ccc(-c2nc(-c3ccccn3)c(-c3ccc4c(c3)OCO4)[nH]2)cc1 | 3.18% | 1.99% | 1.95% | 1.27% | 2.06% | 0.21% | 0.2% | 3.79% | 1.71% | 1.49%
NC(=O)c1sc(-n2cnc3ccccc32)cc1OCc1ccccc1Br | 1.27% | 1.4% | 4.48% | 1.58% | 2.92% | -0.55% | 0.73% | 5.09% | 2.7% | 1.38%
O=S(=O)(CCOCc1ccc(-c2ccc3ncnc(Nc4ccc(OCc5cccc(F)c5)c(Cl)c4)c3c2)o1)c1ccccc1 | -0.28% | 0.54% | -0.2% | 0.23% | 0.58% | -0.21% | -0.92% | 1.32% | 1.22% | 0.84%
COc1cc(Nc2nccc(-c3cnn4ncccc34)n2)cc(OC)c1 | 3.22% | 2.46% | 10.7% | 12.4% | 64% | 0.12% | 8.95% | 3.16% | 3.86% | 0.71%
N#Cc1c(NC(=O)c2ccccc2F)sc2c1CCCC2 | -1.52% | -0.5% | 0.91% | -0.76% | 1.15% | 0.38% | 1.07% | -2.89% | 1.15% | 0.73%
COc1ccc2ncnc(Nc3ccc(OCc4ccccc4)cc3)c2c1 | 1.04% | 2.11% | 1.43% | -0.06% | 1.22% | 0.57% | 2.16% | -0.44% | -0.65% | 0.01%
COc1cc2ncnc(Nc3ccc(C)c(O)c3)c2cc1OC | 1.3% | 2.17% | 3.17% | 1.06% | 3.24% | 1.28% | 5.43% | 3.76% | 0.65% | 2.11%
COc1cc2ncnc(Nc3ccc4c(cnn4Cc4ccccc4)c3)c2cc1OC | 0.98% | 0.6% | -0.11% | 0.53% | 0.88% | 0.81% | -2.42% | 5.6% | 3.69% | 2.66%
CC(C)c1ccc2c(c1)NC(=O)/C2=N/Nc1ccc(S(N)(=O)=O)cc1 | 0.82% | 1.46% | 0.47% | -0.57% | 0.11% | -0.04% | -5.38% | 2.07% | -1.13% | -0.1%
Cc1ccc(O)cc1Nc1ccnc2ccc(S(C)(=O)=O)cc12 | 1.13% | 3.25% | 11.9% | 1.78% | 11.2% | 1.93% | 4.87% | 2.56% | 6.46% | 0.83%
CCCN1CCCC(c2ccc(Nc3nc(Nc4cc(F)ccc4C(N)=O)c4cc[nH]c4n3)c(OC)c2)C1 (stereo not given) | 2.08% | 2.2% | 2.23% | 2.24% | 15.9% | -0.31% | 3.2% | 1.86% | 1.44% | 5.05%
